Assay results reported in PMC5540273 (PLoS ONE, 2017).

test system: T1, MEK4; conditions: concentration: 1 μM,replicates: in singlicate; n = 1
T1 construct: gene MAP2K4
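Also: KINOMEscan kinase panel screen.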

Compound | %Inh [%]
CC(=O)Nc1ccc(-c2cc3ncnc(SCC(=O)O)c3s2)cc1 | 18
Cn1ccc2ncnc(Oc3ccc(NC(=O)Nc4cc(C(C)(C)C)on4)c(Cl)c3)c21 | 9
O=C(Nc1cccc(Oc2ccc3nccn3n2)c1)Nc1cccc(C(F)(F)F)c1 | 0
COC(=O)c1cccc(NC(=O)NC2CCN(c3ccnc(NCc4ccc(F)cc4)n3)CC2)c1 [GSK1379860] | 0
CN(c1cccc(CNc2nc(Nc3ccc4c(c3)CC(=O)N4)ncc2C(F)(F)F)c1)S(C)(=O)=O | 35
Cn1ccc2ncnc(Oc3ccc(NC(=O)Nc4cccc(C(F)(F)F)c4)c(Cl)c3)c21 | 6
C[C@@H](Oc1cc(-n2cnc3cc(-c4cnn(C)c4)ccc32)sc1C(N)=O)c1ccccc1Cl [GSK580432] | 18
COC(=O)Nc1nc2cc(Oc3ccc(NC(=O)Nc4cc(C(F)(F)F)ccc4Cl)cc3)ccc2[nH]1.Cl [GW697465] | 4
O=c1[nH]cc(-c2ccc(O)cc2)c2sc(-c3ccncc3)cc12 [GSK1033723] | 0
C[C@@H]1CCN(C(=O)N2CCCC2)C[C@@H]1N(C)c1ncnc2[nH]ccc12 | 13
COc1ccc(Nc2nccc(N3CCC(NC(=O)c4cccc(C#N)c4)C3)n2)cc1 (stereo not shown) [GSK1379730] | 8
CN(c1ccccc1CNc1nc(Nc2ccc3c(c2)CC(=O)N3)ncc1C(F)(F)F)S(C)(=O)=O | 84
CSc1nccc(-c2c(-c3ccc(F)cc3)ncn2CCCN2CCOCC2)n1.Cl [SB-217146] | 16
CC(=O)Nc1nc2cnc(Nc3cc(NC(=O)c4cccc(CC(C)(C)C#N)c4)ccc3C)nc2s1 | 25
C[C@@H](Oc1cc(-n2cnc3ccc(-c4ccncc4)cc32)sc1C(N)=O)c1ccccc1Cl [GSK483724] | 37
CS(=O)c1ccc(-c2coc3ccc(-c4n[nH]c(=O)o4)cc23)cc1 (stereo not shown) | 43
CS(=O)(=O)Nc1ccc(-c2ccnc3[nH]ccc23)cc1 [GSK993273] | 67
Cl.Cl.NC[C@H](CC1CCCCC1)NC(=O)c1ccc(-c2ccnc3[nH]ccc23)s1 [GSK1581428] | 54
COc1cc2nccc(Nc3ccc(Oc4ccccc4)cc3)c2cc1OC.Cl [GI261656] | 11

Compound | %Inh [%]
COc1cc2c(Nc3ccc(NC(=O)c4ccccc4)cc3)ncnc2cc1OCCCN1CCOCC1 [GSK301329] | 5
Cn1ccc2ncnc(Oc3ccc(NC(=O)Nc4cccc(C(F)(F)F)c4)c(F)c3)c21 | 0
O=C(NOCC1CC1)c1cc(Br)c(F)c(F)c1Nc1ccc(I)cc1Cl | 0
O=C1NCCc2[nH]c(-c3ccncc3)cc21 | 0
Cc1n[nH]c2cc(Nc3ccnc(Nc4cccc(CN5CCOCC5)c4)n3)ccc12 [GW682569] | 16
COc1cccc(C2=C(Nc3cccc(Cl)c3)C(=O)NC2=O)c1 [SB-341556] | 4
COc1cccc(CNC(=O)NC2CCN(c3ccnc(Nc4cc(OC)c(OC)c(OC)c4)n3)C2)c1 (stereo not shown) [GSK1379765] | 25
Cl.Nc1n[nH]c2cc(-c3ccccn3)ccc12 [GSK2189892] | 5
Cc1ccc(CC(=O)N2CCc3cc(-c4cn(C)c5ncnc(N)c45)ccc32)cc1 [GSK2634758] | 22
CN(c1ccc2c(c1)nc(NCc1ccc(F)cc1)n2C)c1ccnc(Nc2ccc(CS(C)(=O)=O)cc2)n1.Cl [GW813244] | 40
Cl.c1ccc(Oc2ccc(Nc3ccnc4cc(-c5ccc(CN6CCNCC6)o5)ccc34)cc2)nc1 [GW567142] | 19
CC(C)S(=O)(=O)N1CCN(Cc2ccc3c(c2)nc(NC(=O)c2ccsc2)n3C[C@H](O)c2ccccc2)CC1 [GW635815] | 9
Cc1nnc(-c2ccc3occ(-c4ccc(S(C)=O)cc4)c3n2)o1 (stereo not shown) | 0
OCCn1cc(-c2cnc3nnn(Cc4ccc5ncccc5c4)c3n2)cn1 | 0
CCn1c(-c2nonc2N)nc2cncc(CNC3CCNCC3)c21.Cl [SB-747651] | 40
NC(=O)c1ccc(-c2cc3ncnc(SCC(=O)O)c3s2)cc1 | 0
Cn1cc(-c2cccc3c(N)c(C(N)=O)nnc23)cn1 | 19
CCCC(=O)Nc1n[nH]c2ncccc12 [SB-601436] | 14
